Sampled rows, rich in hits. Any-hit rate of the full collection: about 10%.
JMJD2A Tudor = qHTS Assay for Inhibitors of JMJD2A-Tudor Domain | AlphaScreen JMJD2A-Tudor / H3K4me3 peptide binding | Lysine-specific demethylase 4A (Homo sapiens), O75164 | Potency, µM (top dose mostly 114 µM), for inactives: at the top dose activity change, negative = inhibition, usual class: inhibitors | 4.4% of 390,000 active | AID 504339, 2011; note: potency is the fitted concentration of half-maximal effect; % is set by controls: 0 for no effect and ±100 for the full control effect; nearly all actives have a fitted effect of over 50% in size
HP1b binding inh = HTS for Inhibitors of HP1-beta Chromodomain Interactions with Methylated Histone Tails | AlphaScreen HP1-beta / biotin-H3K9me3 peptide binding | Potency, µM (doses to about 114 µM), for inactives: at the top dose activity change, negative = inhibition, hits mostly inhibitors | 0.56% of 390,000 active; note: potency is the fitted concentration of half-maximal effect; nearly all actives have a fitted effect of over 70% in size
Target sequence (P83916 whole entry, looked up): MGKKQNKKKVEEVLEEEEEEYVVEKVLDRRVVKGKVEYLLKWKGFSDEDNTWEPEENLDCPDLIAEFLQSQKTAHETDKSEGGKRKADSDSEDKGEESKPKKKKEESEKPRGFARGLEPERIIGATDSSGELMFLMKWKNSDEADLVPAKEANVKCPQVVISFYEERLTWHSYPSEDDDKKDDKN
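Compound inhibition of the preformed complex between 50 nM HP1-beta and 50 nM biotinylated H3K9me3 peptide was read by AlphaScreen. Buffer was PBS pH 7.4 with 0.01% Tween-20. Incubations ran 30 min at room temperature, with 10 ug/mL donor/acceptor beads.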
CtBP-E1A inh = qHTS Assay for Inhibitors of the CtBP/E1A Interaction; 0.49% of 340,000 active; activity change, % (no concentration beside the values); AlphaScreen GST-E1A/His-CtBP binding, 1536-well; active compounds read low; CtBP / adenovirus E1A interaction (AlphaScreen); in the data active = activity change below about -65%; inconclusive = mostly about -30% to -63%; note: % is set by controls: 0 for no effect and ±100 for the full control effect
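GST-E1A and His-tagged CtBP (125 nM each as 5X stock) were preincubated with pin-transferred compound for 2 h at 37 °C in the dark, then glutathione donor and nickel acceptor beads were added for 1 h before AlphaScreen reading.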
Six1-Eya2 inh = qHTS Assay for Inhibitors of the Six1/Eya2 Interaction; Homeobox protein SIX1 (Homo sapiens) + Protein phosphatase EYA2 (Homo sapiens), …; AID 651725, 2012; activity change, % (no concentration beside the values); 0.56% of 360,000 active; AlphaScreen GST-Six1/His-Eya2 binding, biochemical; active compounds read low; in the data active = activity change below about -65%; inconclusive = mostly about -30% to -63%; note: % is set by controls: 0 for no effect and ±100 for the full control effect
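Compounds are tested against tagged Six1 and Eya2 proteins bridged by glutathione donor and nickel acceptor beads; after a one-hour incubation at 37 °C without light, AlphaScreen emission is recorded.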
G9a block = qHTS Assay for Inhibitors of Histone Lysine Methyltransferase G9a; G9a H3K9 monomethylation, AlphaScreen, 2 h; Potency, µM (titrated, usually from 102 µM), for the others: top-dose activity, negative = inhibition, hits mostly inhibitors; 8.8% of 350,000 active; note: potency is the fitted concentration of half-maximal effect; % is set by controls: 0 for no effect and ±100 for the full control effect; nearly all actives have a fitted effect of over 75% in size
Target sequence (Q96KQ7 913-1193 limits assumed): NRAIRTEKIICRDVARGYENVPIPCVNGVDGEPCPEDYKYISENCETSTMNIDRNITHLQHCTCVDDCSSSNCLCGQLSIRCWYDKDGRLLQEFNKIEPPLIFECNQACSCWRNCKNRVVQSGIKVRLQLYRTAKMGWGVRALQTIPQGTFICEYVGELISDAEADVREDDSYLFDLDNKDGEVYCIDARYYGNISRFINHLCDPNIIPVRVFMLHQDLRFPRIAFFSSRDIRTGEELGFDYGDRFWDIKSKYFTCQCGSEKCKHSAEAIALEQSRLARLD
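AlphaScreen detection with an anti-monomethyl H3K9 antibody quantified product after a 2 h room-temperature reaction containing 500 nM biotinylated H3K9 peptide, 20 µM SAM and 20 nM enzyme, which had been preincubated 15 min with compound.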
BAZ2B inh = qHTS Assay for Inhibitors of BAZ2B; AlphaScreen BAZ2B-H3K14Ac peptide displacement; 4.4% of 360,000 active; Bromodomain adjacent to zinc finger domain protein 2B (Homo sapiens), Q9UIF8; Potency, µM (titrated, usually from 114 µM), for inactives: top-dose activity change, negative = inhibition, hits mostly inhibitors; note: potency is the fitted concentration of half-maximal effect; % is set by controls: 0 for no effect and ±100 for the full control effect; nearly all actives have a fitted effect of over 60% in size
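Multi-concentration screen (max 110 uM) measuring displacement of acetylated histone H3 peptide from BAZ2B by AlphaScreen, using 50 nM protein, 50 nM peptide and 10 ug/mL streptavidin donor plus Ni-chelate acceptor beads.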
Starred values were filed as active, the others as inactive; [ ] = remark or other dose. Unless noted, calls come from the whole dose curve; as a rule, active = well fitted inhibition curve with a large enough effect; inconclusive = small, poorly fitted or top-dose-only effect; inactive = no such curve, though single readings can be large or run the other way.

Results for Cc1nn(CCC(=O)N2CCN(c3ccccc3)CC2)c(C)c1S(=O)(=O)N1CCCC1 ?
JMJD2A Tudor: -7.9%; HP1b binding inh: 10.6%; G9a block: -19.6%[12.7 µM]; BAZ2B inh: -36.6%

What do the screens show for `Cc1ccc(CN2C(=O)S/C(=C\c3ccccc3OCC(=O)O)C2=O)cc1`?
JMJD2A Tudor: -23.2%; HP1b binding inh: 37.5%; Six1-Eya2 inh: -0.2; G9a block: -21.6%; BAZ2B inh: -24.1%

How did N=C1/C(=C\c2coc3ccc(O)cc3c2=O)C(=O)N=C2SC=CN12 do in these assays?
JMJD2A Tudor: -35.2%; HP1b binding inh: -17.9%; CtBP-E1A inh: -89.8*; Six1-Eya2 inh: -80.4*; BAZ2B inh: inconclusive

What do the screens show for `CCCCNC(=O)C1CCC(Cn2c(=O)c3sccc3n(CC(=O)N3CCCC3)c2=O)CC1` (stereo unspecified)?
JMJD2A Tudor: -8.7%; HP1b binding inh: 107.3%; G9a block: 19.7%[59 µM]; BAZ2B inh: 17.4%

Results for S=c1[nH]nc(-c2cccc(Cl)c2)n1/N=C/c1ccc(-c2ccccc2Br)o1 ?
JMJD2A Tudor: -29.1%; HP1b binding inh: 11.3%; CtBP-E1A inh: 5.5; Six1-Eya2 inh: 4.9; G9a block: inconclusive; BAZ2B inh: -12.6%

Results for Cc1ccc2c(c1)c1c(n2C)-c2[nH]ncc2CC1 ?
JMJD2A Tudor: inconclusive; HP1b binding inh: inconclusive; CtBP-E1A inh: -12.1; Six1-Eya2 inh: -22.4; G9a block: inconclusive; BAZ2B inh: 44.7µM*

Results for COc1ccc(C(=O)Oc2ccc(Br)cc2C(=S)N2CCOCC2)cc1 ?
JMJD2A Tudor: -31.0%; HP1b binding inh: 69.6%; CtBP-E1A inh: -29.4; Six1-Eya2 inh: -19.1; G9a block: 56.2µM*; BAZ2B inh: -23.9%

What do the screens show for `CN1CCN(C(c2cccc(Cl)c2)c2ccccc2Cl)CC1` (stereo unspecified)?
JMJD2A Tudor: inconclusive; HP1b binding inh: -19.7%; CtBP-E1A inh: -1.2; Six1-Eya2 inh: -9.9; G9a block: inconclusive; BAZ2B inh: inconclusive

What do the screens show for `COc1cccc(-c2nnc3sc(-c4ccccn4)nn23)c1`?
JMJD2A Tudor: 6.2%[11.4 µM]; HP1b binding inh: inconclusive; CtBP-E1A inh: -9.9; Six1-Eya2 inh: -5.9; G9a block: -1.1%[59 µM]

How did CC1(C)CC(Cc2ccc(Cl)nc2)N(C(=O)OC(C)(C)C)C1 (stereo unspecified) do in these assays?
CtBP-E1A inh: 3.1; Six1-Eya2 inh: 0.9

Results for CCCOc1ccc(/C(O)=C2/C(=O)C(=O)N(CCN(C)C)C2c2ccc(O)c(OC)c2)cc1 (stereo unspecified) ?
JMJD2A Tudor: -29.4%; HP1b binding inh: 49.6%; CtBP-E1A inh: 6.9; Six1-Eya2 inh: 17.6; G9a block: 44.7µM*; BAZ2B inh: 9.2%

How did C#CCOCCOCCOCCNc1nc(N2CCN(C(=O)C(Cc3cc4ccccc4[nH]3)n3cc(C(N)Cc4ccc(O)cc4)nn3)CC2)nc(N2CCN(C(=O)C(Cc3cc4ccccc4[nH]3)n3cc(C(N)Cc4ccc(O)cc4)nn3)CC2)n1 (stereo unspecified) do in these assays?
JMJD2A Tudor: 8.91µM*; HP1b binding inh: -36.1%; CtBP-E1A inh: -17.6; Six1-Eya2 inh: -14.3; G9a block: -27.7%[12.7 µM]; BAZ2B inh: 11.2µM*

Results for O=C(c1ccc2c(c1)OCCO2)N1CCN(c2ccc([N+](=O)[O-])cc2)CC1 ?
G9a block: inconclusive; BAZ2B inh: -26.2%

Results for Cc1c(Cl)c(C(F)F)nn1CC(=O)NC1C(=O)N2C(C(=O)O)=C(CSc3nnnn3C)CSC12 (stereo unspecified) ?
JMJD2A Tudor: -29.6%; HP1b binding inh: 6.5%; CtBP-E1A inh: 10.9; Six1-Eya2 inh: -14.6; G9a block: 28.2µM*; BAZ2B inh: -38.1%

Results for COc1cccc(Cn2c(=O)c(CCc3ccccc3)nc3cnc(N4CCOCC4)nc32)c1 ?
G9a block: -9.6%[0.501 µM]

What do the screens show for `Cc1cc(C(=O)O)ccc1-n1c(C)cc(/C=C2\SC(=O)NC2=O)c1C`?
JMJD2A Tudor: -18.5%; HP1b binding inh: 31.4%; CtBP-E1A inh: -10.2; Six1-Eya2 inh: -13.4; G9a block: inconclusive; BAZ2B inh: -30.2%

How did Cc1oc(C)c2c(=O)cc(-c3ccc4c(c3)OCO4)cc(OC(=O)c3ccccc3Br)c12 do in these assays?
JMJD2A Tudor: inconclusive; HP1b binding inh: -16.2%; G9a block: 12.6µM*; BAZ2B inh: inconclusive

How did O=C(CCCn1c(=S)[nH]c2ccccc2c1=O)N1CCOCC1 do in these assays?
JMJD2A Tudor: 22.4µM*; HP1b binding inh: 1.4%; CtBP-E1A inh: 6.0; Six1-Eya2 inh: 1.1; G9a block: -3.2%[59 µM]; BAZ2B inh: inconclusive

What do the screens show for `CN(C)C1(CNCC(O)c2ccccc2)CCCCC1` (stereo unspecified)?
JMJD2A Tudor: 20µM*; HP1b binding inh: inconclusive; CtBP-E1A inh: 8.9; Six1-Eya2 inh: 7.1; G9a block: 20µM*; BAZ2B inh: 70.8µM*

What do the screens show for `O=C(O)C(Cc1c[nH]c2ccccc12)NS(=O)(=O)c1ccc(Br)cc1` (stereo unspecified)?
JMJD2A Tudor: 28.2µM*; HP1b binding inh: inconclusive; CtBP-E1A inh: 4.1; Six1-Eya2 inh: 4.0; G9a block: inconclusive; BAZ2B inh: -20.7%

How did COC(=O)C1=C(CS(=O)(=O)c2ccccc2)NC(=O)NC1c1ccc(OC)c(OC)c1 (stereo unspecified) do in these assays?
JMJD2A Tudor: -1.6%; HP1b binding inh: 32.0%; Six1-Eya2 inh: 3.4; G9a block: -3.4%; BAZ2B inh: -10.9%

How did CCC1CCCCN1CCCNC(=O)c1ccc2c(c1)c(C)c(C)n2CC (stereo unspecified) do in these assays?
JMJD2A Tudor: inconclusive; HP1b binding inh: -13.7%; CtBP-E1A inh: -18.8; Six1-Eya2 inh: -22.7; G9a block: inconclusive; BAZ2B inh: inconclusive

What do the screens show for `CC/C(C)=N/Nc1nc2c(c(=O)[nH]c(=O)n2C)n1CCc1ccccc1`?
JMJD2A Tudor: -23.9%; HP1b binding inh: -4.2%; CtBP-E1A inh: inconclusive; Six1-Eya2 inh: inconclusive; G9a block: 56.2µM*; BAZ2B inh: -19.0%

How did Cc1c(P(=S)(c2ccccc2)c2ccccc2)[n+]2ccccc2n1Cc1ccccc1 do in these assays?
JMJD2A Tudor: -17.7%

What do the screens show for `CC[n+]1oc(-c2ccccc2)cc1C`?
JMJD2A Tudor: -1.4%; HP1b binding inh: 13.8%; CtBP-E1A inh: 6.9; Six1-Eya2 inh: 6.3; G9a block: 7.3%; BAZ2B inh: 10.8%

How did CC1=CC2=NC(=O)CC(C)(C(=O)N(CC(=O)NC3CCCC3)c3ccccc3F)N2C=C1 (stereo unspecified) do in these assays?
JMJD2A Tudor: -13.7%; HP1b binding inh: 21.0%[57 µM]; CtBP-E1A inh: 4.3; Six1-Eya2 inh: 0.5; G9a block: -3.0%; BAZ2B inh: 6.4%

Bioassay records (PubChem BioAssay)
